Laboratory results from PubChem BioAssay AID1159580 (chemical genetic matrix, 2015).
Among all 5,500 compounds or so, about 2,000 (36%) were called active. Another 18% or so got no clear call; they are omitted. Rule as the data show it: active = normalized growth mostly below about 0.91 (no sharp cut-off); inconclusive = no clear call, values can overlap the other calls; inactive = mostly above about 0.92. The list shows a part of the results.

Test: chemical genetic growth profiling, strain panel (AID 1159580);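 also: tested at 20 µM; growth read once vehicle control cultures reached saturation at 30 °C; 1 = growth at the plate median or of vehicle wells; lower values mean less growth of the strain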
Settings: S. cerevisiae deletion strains, growth OD

Measured: normalized growth

O=[N+]([O-])c1cccc(C2CC(c3ccccc3)=Nc3ccccc3S2)c1 (stereo unspecified)
inactive: locus YAR019C, strain CDC15, active compounds read low 0.947 | locus YBL105C, strain PKC1, active compounds read low 0.953 | locus YBR135W, strain CKS1, active compounds read low 0.959 | locus YBR136W, strain MEC1, active compounds read low 0.974 | locus YBR160W, strain CDC28, active compounds read low 0.966 | locus YDL017W, strain CDC7, active compounds read low 0.97 | locus YDL028C, strain MPS1, active compounds read low 0.965 | locus YDL101C, strain DUN1, active compounds read low 0.95 | locus YDL108W, strain KIN28, active compounds read low 0.975 | locus YDL132W, strain cdc53, active compounds read low 0.952 | locus YDL214C, strain PRR2, active compounds read low 0.962 | locus YDR052C, strain DBF4, active compounds read low 0.973 | locus YDR054C, strain cdc34, active compounds read low 0.946 | locus YDR226W, strain ADK1, active compounds read low 0.953 | locus YDR477W, strain SNF1, active compounds read low 0.962 | locus YER123W, strain YCK3, active compounds read low 1 | locus YER133W, strain GLC7, active compounds read low 0.96 | locus YFL009W, strain cdc4, active compounds read low 0.959 | locus YFL029C, strain CAK1, active compounds read low 0.939 | locus YFR003C, strain YPI1, active compounds read low 0.973 | locus YFR019W, strain FAB1, active compounds read low 0.996 | locus YFR028C, strain CDC14, active compounds read low 0.948 | locus YGR040W, strain KSS1, active compounds read low 0.955 | locus YGR052W, strain FMP48, active compounds read low 1.06 | locus YGR092W, strain DBF2, active compounds read low 0.969 | locus YHR030C, strain SLT2, active compounds read low 0.976 | locus YHR079C, strain IRE1, active compounds read low 0.975 | locus YHR082C, strain KSP1, active compounds read low 0.997 | locus YHR205W, strain SCH9, active compounds read low 0.934 | locus YIL147C, strain SLN1, active compounds read low 0.969 | locus YJL095W, strain BCK1, active compounds read low 0.982 | locus YJL128C, strain PBS2, active compounds read low 0.93 | locus YJL157C, strain FAR1, active compounds read low 0.969 | locus YJR016C, strain ILV3, active compounds read low 0.954 | locus YJR066W, strain TOR1 (second series), active compounds read low 0.934 | locus YJR066W, strain TOR1, active compounds read low 0.974 | locus YKL048C, strain ELM1, active compounds read low 0.971 | locus YKL067W, strain YNK1, active compounds read low 0.968 | locus YKL101W, strain HSL1, active compounds read low 0.965 | locus YKL193C, strain SDS22, active compounds read low 0.954 | locus YKL203C, strain TOR2, active compounds read low 1.01 | locus YLR113W, strain HOG1, active compounds read low 0.927 | locus YLR133W, strain CKI1, active compounds read low 0.977 | locus YLR403W, strain SFP1, active compounds read low 0.95 | locus YML070W, strain DAK1, active compounds read low 0.975 | locus YMR001C, strain CDC5, active compounds read low 0.946 | locus YMR205C, strain PFK2 (second series), active compounds read low 0.967 | locus YMR277W, strain FCP1, active compounds read low 0.952 | locus YNL006W, strain LST8, active compounds read low 0.97 | locus YNL020C, strain ARK1, active compounds read low 0.963 | locus YNL161W, strain CBK1, active compounds read low 0.957 | locus YNL183C, strain NPR1, active compounds read low 0.985 | locus YNL207W, strain RIO2, active compounds read low 0.964 | locus YNL222W, strain SSU72, active compounds read low 0.958 | locus YNL307C, strain MCK1 (second series), active compounds read low 0.98 | locus YOL078W, strain AVO1, active compounds read low 0.952 | locus YOL136C, strain PFK27, active compounds read low 0.996 | locus YOR061W, strain CKA2, active compounds read low 0.949 | locus YOR119C, strain RIO1, active compounds read low 0.975 | locus YOR231W, strain MKK1, active compounds read low 0.983 | locus YOR329C, strain SCD5, active compounds read low 0.95 | locus YPL031C, strain PHO85, active compounds read low 0.961 | locus YPL153C, strain RAD53, active compounds read low 0.964 | locus YPL204W, strain HRR25, active compounds read low 0.979 | locus YPL209C, strain IPL1, active compounds read low 0.957 | locus YPL256C, strain CLN2, active compounds read low 0.939 | locus YPR025C, strain CCL1, active compounds read low 0.954 | locus YPR106W, strain ISR1, active compounds read low 0.967 | locus YPR111W, strain DBF20, active compounds read low 0.968 | strain NNK1, active compounds read low 0.963 | strain TSCII, active compounds read low 0.946
